Assay results as given in PubChem BioAssay (NCI).
About 83,000 compounds went through this panel and 20% of them were active in at least one assay; those are over-represented in the sample as a whole.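 Assay: single dose, 48 h. Readout: percent growth (0 = no net growth; negative = cell death). Active: <10.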 A number with no mark means an inactive call. Active and inactive are the calls of the source.

Key:
Assay in all cases: NCI-60 one-dose screen, 48 h (100 = growth as untreated, 0 = no growth, -100 = all killed)
Settings in all cases: 10 µM unless noted
[1] = system: T-47D breast
[2] = system: BT-549 breast
[3] = system: MDA-MB-435 melanoma
[4] = system: SW-620 colon
[5] = system: MCF7 breast
[6] = system: HCT-116 colon
[7] = system: HCC-2998 colon
[8] = system: KM12 colon

Structure (SMILES)	growth [1]	growth [2]	growth [3]	growth [4]	growth [5]	growth [6]	growth [7]	growth [8]
COc1ccc(-c2cnc3ccnn3c2-c2cc(OC)c(OC)c(OC)c2)cc1	22.2%	66.7%	-38.5% (active)	16.1%	25.4%	27.5%	80.8%	16.1%
COc1ccc2[nH]c(O)c(/C=c3/ccc4c(c3)N=C(c3ccc(C(F)(F)F)cc3)N=4)c2c1	57.4%	81.2%	76.5%	86.4%	45.1%	56%	97.7%	75.1%
COc1cc2nccc(Oc3ccc(NC(=O)C4(C(=O)Nc5ccc(F)cc5)CC4)cc3)c2cc1OC(=O)c1ccc(N)cc1	19.5%	36.1%	33.2%	33.5%	23.8%	23.1%	25.8%	12.3%
CCOc1cccc(/C=N/NC(=O)Cc2ccc(Nc3ccnc(C(F)(F)F)c3)cc2)c1O	15.7%	40.7%	40.3%	21.5%	5.26% (active)	20.9%	37.4%	30.1%
Cc1ccc(-c2nc3ccccc3c(=O)n2/N=C/c2cccc3ccccc23)cc1	42.6%	80.1%	69.2%	93.9%	62.9%	71.5%	80.5%	69.1%
CC1=NC(c2ccc(Cl)cc2)C2=C(N1)/C(=C/c1ccc(Cl)cc1)CCC2 (centres undefined)	82.5%	66%	22.4%	82.1%	31.3%	-39.9% (active)	41.5%	38%
CC(=O)c1cccc(Nc2ncnc3ccc(NC(=O)c4ccco4)cc23)c1	77.1%	96.5%	83%	115%	80.9%	91%	111%	
COc1ccc(C2CC(c3cccc(Nc4ccnc5cc(Cl)ccc45)c3)=NN2c2ccc(Cl)cc2)cc1 (centres undefined)	40.6%	56.7%	30.6%	30.7%	65%	66.3%	7.59% (active)	22.2%
COc1cc(C2CC(c3cccc(Nc4ccnc5cc(Cl)ccc45)c3)=NN2c2ccccc2)cc(OC)c1OC (centres undefined)	42.9%	88.6%	24.4%	37.8%	60.6%	64.8%	91.8%	40.7%
C/C(=C\C(=N\N=C(N)N)c1ccc(Cl)cc1)c1ccc(Cl)cc1	-79.6% (active)	-84.1% (active)	-62.9% (active)	-72.7% (active)	-78.4% (active)	-85.9% (active)	-87.3% (active)	-88.2% (active)
C=CCn1c(C)nc2cc(Nc3nc(Nc4ccc5nc(C)n(CC=C)c5c4)nc4ccccc34)ccc21	96%	106%	108%	106%	92.4%	98.9%	104%	109%
CC(=O)OC1Oc2ccccc2-c2oc3nc(=N)n(C)c-3cc21 (centres undefined)	93.6%	128%	122%	104%	98.6%	100%	102%	209%
COc1ccc(OC)c(Nc2nc(-c3c(C)nc4sccn34)cs2)c1	26.3%	84.8%	66.1%	84.2%	39.1%	84.6%	91.3%	69.2%
CCCCOc1ncnc2nc[nH]c12	107%	97.6%	111%	108%	96.9%	101%	111%	
COc1ccc2[nH]c(C(=O)OCc3ccc4cccc(O)c4n3)cc2c1	-53.9% (active)	-79.3% (active)	-86.2% (active)	-72.8% (active)	-39% (active)	-77.7% (active)	-35.8% (active)	10.7%
COc1ccccc1/C=N\NC(=S)Nc1ccc(F)cc1	72.5%	73.3%	1.12% (active)	37.5%	60.5%	68.7%	66.5%	51.4%

Structure (SMILES)	growth [1]	growth [2]	growth [3]	growth [4]	growth [5]	growth [6]	growth [7]	growth [8]
Cc1cc2nc3c(=O)[nH]c(=O)nc-3n(CC=O)c2cc1C	100%	113%	92.2%	99.9%	99%	106%	111%	107%
N=C(N)c1ccc(-c2ccc(-c3cc(Cl)cc(Cl)c3)o2)nc1	-66.1% (active)	91.2%	-78.1% (active)	-82.7% (active)	-67.1% (active)	-74% (active)	-41.9% (active)	
O=C(Nc1ccc2ncnc(Nc3ccc(F)c(Cl)c3)c2c1)c1cccs1	28.8%	68.3%	70.2%	93.2%	56.1%	54.7%	99.2%	
COc1cc(C)c2c(=O)c3c(oc2c1)C(=O)c1c(O)c(OC)cc(O)c1C3=O	0.298% (active)	11.7%	16.3%	16.9%	7.86% (active)	7.58% (active)	1.73% (active)	14.6%
CC1(C)CC[C@]2(C(=O)N3CCNCC3)CC[C@]3(C)C(=CC[C@@H]4[C@@]5(C)CCC(=O)C(C)(C)[C@@H]5CC[C@]43C)[C@@H]2C1	102%	106%	105%	106%	98.6%	101%	106%	111%
CC(C)NCCCCCNc1cc(O)cc2cccnc12	31.3%	104%	101%	83.1%	43.3%	65.5%	54.6%	100%
O=C(/C=C/c1cn(-c2ccccc2)nc1-c1cccc(Nc2ccnc3cc(Cl)ccc23)c1)c1ccc2c(c1)OCO2	93.3%	100%	69.6%	95.9%	81.1%	83.8%	102%	94.1%
O=c1c2sc3ccccc3c2nnn1-c1ccc(F)c(Cl)c1	45.9%	81.6%	72.3%	62.3%	63.9%	19.9%	68.7%	
COc1cc(-c2csc(NC(=O)Nc3cccc(C(F)(F)F)c3)n2)cc(OC)c1OC	7.61% (active)	43.8%	57.1%	74.3%	35.5%	46.9%	81.1%	34.5%
Cc1n(Cc2ccc3ccccc3n2)cc[n+]1Cc1ccc2ccccc2c1	0.908% (active)	-0.0129% (active)	0.529% (active)	20.6%	4.65% (active)	4.92% (active)	19.8%	5.21% (active)
COc1cc(/C=C2\C(=O)Nc3ccc(N(C)C)cc32)cc(OC)c1OC	34.3%	6.82% (active)	-37.7% (active)	8.08% (active)	12%	13.7%	49.1%	
O=C(CS)OCC(COC(=O)CS)(COC(=O)CS)COC(=O)CS	89.1%	108%	78.8%	107%	75.9%	79.6%	92.2%	67.5%
O=C(CN1CCN(c2ccccc2)CC1)N1CCN(c2nnc(-c3ccc(Cl)cc3)c(-c3ccc(Cl)cc3)n2)CC1	36.1%	46.2%	48.2%	68.8%	33%	25%	62.4%	46.1%
Clc1cn2cc(-c3ccc(Cl)c(Cl)c3Cl)nc2s1	71.8%	129%	88.1%	111%	87.8%	96.9%	106%	111%
COc1cc2c(cc1OCCCOc1cc3c(cc1OC)C(=O)N1CCC[C@H]1C=N3)C=CC(C)(C)O2	62.6%	-0.137% (active)	101%	18.1%	39.3%	61%	100%	109%
COC(=O)c1ccc(NC(N)=NCCC(C)(C)c2ccc(C(F)(F)F)cc2)nc1	-3.4% (active)	42.6%	50.1%	25%	10%	8.17% (active)	-54% (active)	
